An excerpt weighted towards active compounds, which were near 0.19% of everything screened.
Bfl-1 Bim block – disrupts Bim binding to human Bfl-1 | Q16548 | Bead-based flow cytometry, Bim-Bfl-1 binding inhibition | inhibition, % at 10 µM | actives 0.12% (n = 190,000)
Bim-Bcl-XL – inhibitors of Bim-Bcl-XL interaction, human | Q07817 | Bim peptide-Bcl-XL binding, bead flow cytometry, fluorescence | inhibition, % at 10 µM | actives 0.04% (n = 190,000) | AID 1007
Bcl-2 Bim block – disrupts Bim peptide binding to human Bcl-2 | P10415 | Bead-based flow cytometry, Bim peptide-Bcl-2 binding | inhibition, % at 10 µM | actives 0.06% (n = 190,000) | AID 950; in the data active = inhibition above about 40%
Target sequence (P10415 whole entry, looked up): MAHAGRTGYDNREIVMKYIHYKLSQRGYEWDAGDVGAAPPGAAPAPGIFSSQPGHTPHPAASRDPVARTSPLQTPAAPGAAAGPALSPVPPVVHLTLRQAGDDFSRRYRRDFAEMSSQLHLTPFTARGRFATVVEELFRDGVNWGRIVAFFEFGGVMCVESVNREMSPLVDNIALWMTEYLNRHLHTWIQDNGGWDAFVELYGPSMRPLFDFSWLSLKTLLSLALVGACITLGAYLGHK
Bim-Bcl-W – inhibitors of Bim-Bcl-W interaction, human; bead-based flow cytometry, Bim peptide-Bcl-W binding; inhibition, % at 10 µM; actives 0.02% (n = 190,000); AID 952;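 also: higher means less fluorescent Bim peptide bound to Bcl-W beads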
Bcl-B Bim block – disrupts Bim peptide binding to human Bcl-B; Q9HD36; bead-based flow cytometry; inhibition, % at 10 µM; actives 0.073% (n = 190,000); AID 951
Bim-Bcl-XL DR – Bim-Bcl-XL interaction regulation, dose confirmation; inhibition of binding at 100 µM; bead-based flow cytometry, Bim-Bcl-XL binding; 40 tested, under 10 active; shares compounds with Bfl-1 Bim block; AID 2084; call rule not given here
Large screens that a line does not name were inactive (follow-up assays come after a bar, where shown). Rule as the data show it, unless noted: active = inhibition above about 40%.

CNC(CC(=O)c1ccc([N+](=O)[O-])cc1)C(Cl)(Cl)Cl (stereo not given)	Bfl-1 Bim block 55.0 | Bim-Bcl-XL DR inactive
O=C1c2ccccc2C(=O)N1CN(C(=O)COc1ccc(Cl)cc1Cl)c1cccc(F)c1	none | Bim-Bcl-XL DR inactive
Cc1ccc(-c2cc(C(=O)Nc3nccs3)c3ccccc3n2)o1	none | Bim-Bcl-XL DR inactive
COc1cc(N=C2SSNC2Cl)c(OC)cc1Cl (stereo not given)	none (no result: Bfl-1 Bim block, Bim-Bcl-XL, Bcl-2 Bim block, Bim-Bcl-W, Bcl-B Bim block) | Bim-Bcl-XL DR inactive
Cn1c(=O)c2[nH]c(N3CCN(c4ccccc4)CC3)nc2n(C)c1=O	none
CCOC(=O)C1(C)/C(=N/Nc2ccccc2)C(=O)C(=O)N1c1ccccc1 (stereo not given)	none
CCN(C(=O)COc1cc(=O)n(CC)c2ccccc12)c1cccc(Cl)c1	none
CCOc1ccccc1CNc1ccc(O)cc1	Bfl-1 Bim block 44.0 | Bim-Bcl-XL DR inactive
COc1ccccc1-n1c(-c2ccccc2)c[nH]c1=S	none | Bim-Bcl-XL DR inactive
COc1cc(N=c2ssnc2Cl)c(OC)cc1Cl	none
COCc1cc(C)nc(OCC(=O)N/N=C/c2ccc(O)cc2)c1C#N	none
CCN(Cc1ccccc1)C(=O)c1ccc(CNS(=O)(=O)c2ccc(C)cc2)cc1	none
CCn1c(C)nc2cc(C(=O)N/N=C/c3cccc(OC)c3O)ccc21	none
Cc1cc2nn(-c3cccc4ccccc34)nc2cc1N	Bfl-1 Bim block 48.0 | Bim-Bcl-XL DR inactive

Screens deposited in PubChem BioAssay by NMMLSC.
